What was measured:
Conditions in all cases: Compound Concentration (nM):1000
MYLK4 = system: MYLK4
MYLK = system: MYLK
MYO3A = system: MYO3A
MYO3B = system: MYO3B
NDR1 = system: T1, NDR1
T1 construct: gene STK38

NDR2 = system: T2, NDR2
T2 construct: gene STK38L

NEK10 = system: NEK10
NEK11 = system: NEK11
NEK1 = system: NEK1
NEK2 = system: NEK2
NEK3 = system: NEK3
NEK4 = system: NEK4
NEK5 = system: NEK5
NEK6 = system: NEK6
NEK7 = system: NEK7
NEK9 = system: NEK9
NIK = system: T3, NIK
T3 construct: gene MAP3K14

NIM1 = system: T4, NIM1
T4 construct: gene MGC42105

NLK = system: NLK
OSR1 = system: T5, OSR1
T5 construct: gene OXSR1
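Also: KINOMEscan scanMAX binding as percent activity remaining versus control; lower means stronger binding.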

Row | Structure (SMILES) | Percent Control (MYLK4) | Percent Control (MYLK) | Percent Control (MYO3A) | Percent Control (MYO3B) | Percent Control (NDR1) | Percent Control (NDR2) | Percent Control (NEK10) | Percent Control (NEK11) | Percent Control (NEK1) | Percent Control (NEK2) | Percent Control (NEK3) | Percent Control (NEK4) | Percent Control (NEK5) | Percent Control (NEK6) | Percent Control (NEK7) | Percent Control (NEK9) | Percent Control (NIK) | Percent Control (NIM1) | Percent Control (NLK) | Percent Control (OSR1)
1 | CC(C)COC(=O)c1ccc2c(c1)/C(=C/Nc1ccc(S(N)(=O)=O)cc1)C(=O)N2 [GW416981X] | 100% | 100% | 100% | 100% | 66% | 100% | 100% | 100% | 94% | 100% | 95% | 90% | 100% | 100% | 100% | 83% | 95% | 86% | 100% | 100%
2 | NS(=O)(=O)c1ccc(N/N=C2\C(=O)Nc3ccc(C(=O)NCCc4c[nH]cn4)cc32)cc1 [GW300660X] | 87% | 79% | 100% | 100% | 77% | 100% | 100% | 100% | 100% | 100% | 78% | 80% | 100% | 100% | 100% | 100% | 74% | 14% | 100% | 100%
3 | O=C(Nc1n[nH]c2nc(-c3ccc(O)cc3)c(Br)cc12)C1CC1 [SB-725317] | 100% | 56% | 48% | 100% | 100% | 100% | 100% | 100% | 99% | 100% | 100% | 88% | 100% | 100% | 86% | 98% | 100% | 84% | 54% | 100%
4 | COC(=O)Nc1nc2ccc(Oc3ccc(NC(=O)Nc4cc(C(F)(F)F)ccc4F)cc3)cc2s1.Cl [GW693917A] | 93% | 100% | 93% | 100% | 86% | 94% | 90% | 100% | 94% | 82% | 87% | 83% | 76% | 100% | 100% | 50% | 80% | 79% | 95% | 100%
5 | CN(C)c1cc2c(Nc3ccc4c(cnn4Cc4ccccc4)c3)ncnc2cn1 [GW282974X] | 86% | 100% | 92% | 99% | 100% | 84% | 89% | 100% | 79% | 66% | 77% | 99% | 48% | 27% | 78% | 88% | 86% | 74% | 90% | 100%

From publication PMC7826789 (International Journal of Molecular Sciences, 2021)
